Bioassay records (PubChem BioAssay)
Only a selection was taken, and hits are over-represented in it overall.
Pf Dd2 inh: Plasmodium falciparum Dd2 growth inhibition; P. falciparum Dd2 growth, SYBR Green, 72 h; Potency, µM (series often up to 28.9 µM), without a hit: at the top dose activity, negative = inhibition, actives largely listed as inhibitors; 120,000 compounds, 4.3% hits; AID 1347417; active = well fitted inhibition curve with a large enough effect;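 note: plate controls were DMSO vehicle for no effect and reference drug for full effect; nearly all actives have a fitted effect of over 65% in size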
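Infected erythrocytes (Dd2, 0.3% parasitemia, 2.5% hematocrit final) are added to compound in RPMI-1640/Albumax II medium, grown 72 h at 37C in low oxygen, then lysed with saponin/Triton-X containing SYBR Green and read by fluorescence.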
Active calls of the source: *; ! = not confirmed by another sample; [ ] = another dose, or the depositor's remark. Potency is the fitted concentration of half-maximal effect.

How did Cc1c(CCNC(=O)c2ccc(Br)o2)sc2nc(-c3ccc(Cl)cc3)nn12 do in these assays?
Pf Dd2 inh: -16.4%

How did Cc1ccc(Cl)cc1NC(=O)c1nnn(Cc2ccccc2)c1N do in these assays?
Pf Dd2 inh: 1.12µM*

Results for CCc1ccc(CNC(=O)c2cc3c(N4CCSCC4)nc(C)cn3n2)cc1 ?
Pf Dd2 inh: inactive

What do the screens show for `COc1ccc(N2CC(C(=O)NCCc3ccc(Cl)cc3)NC2=O)cc1` (centres undefined)?
Pf Dd2 inh: -21.1%

How did CCCN(CC1CCOC1)S(=O)(=O)c1ccc(F)c(C)c1 (centres undefined) do in these assays?
Pf Dd2 inh: 93.0%[5.79 µM]

Results for COc1ccc(C(=O)N2CCC(C(=O)N3CCCCCCNC(=O)CC3)CC2)cc1F ?
Pf Dd2 inh: -9.2%

What do the screens show for `COCCOC1CCN(C(=O)c2cc(F)ccc2F)CC1`?
Pf Dd2 inh: 31.1%

How did COCCOC1CN(C2CCN(C(=O)Nc3ccccc3F)CC2)C12CCCCC2 (centres undefined) do in these assays?
Pf Dd2 inh: inactive

How did CCOC(=O)c1c(NC(=O)c2ccc(S(=O)(=O)N(CCOC)CCOC)cc2)sc2c1CC(C)(C)NC2(C)C do in these assays?
Pf Dd2 inh: 10µM*

How did O=C1CC(c2noc(Cc3c(F)cccc3Cl)n2)CN1C1CCCCC1 (centres undefined) do in these assays?
Pf Dd2 inh: inactive

Results for CC(=O)N1CCCC2(CC(c3ccccn3)=NO2)C1 (centres undefined) ?
Pf Dd2 inh: 16.7%[44.1 µM]

Results for CCOC(=O)c1ccc(NC(=O)CC2Nc3cc(C)c(C)cc3NC2=O)cc1 (centres undefined) ?
Pf Dd2 inh: 3.98µM*

What do the screens show for `Oc1ccc(-c2cc3c(cn2)CN(Cc2ccccc2)CCN3)cc1F`?
Pf Dd2 inh: 3.98µM*

Results for OC(CNc1nccc(-c2cccnc2)n1)COc1ccc(Cl)cc1 (centres undefined) ?
Pf Dd2 inh: 14.1µM*

What do the screens show for `O=C(c1ccc(Cl)cc1Cl)N1CCN(c2cc(-c3cccs3)[nH]n2)CC1`?
Pf Dd2 inh: -4.4%

Results for COCC1CCN(Cc2cc3ccc(OC)cc3nc2-c2cccc(C)c2)C1 (centres undefined) ?
Pf Dd2 inh: 11.2µM*

Results for CO[C@H]1C(=O)N(C2CCN(C(=O)c3cnn(C)c3)CC2)[C@H]1c1ccncc1 ?
Pf Dd2 inh: 14.4%

How did CCn1ccc2sc(C)c(C(=O)O)c2c1=O do in these assays?
Pf Dd2 inh: -9.2%

Results for Cc1ccc(C(C)C)c(OCC(=O)Nc2nc3c(s2)CCCC3)c1 ?
Pf Dd2 inh: 0.0%

How did CN(Cc1ccon1)Cc1cc2n(n1)CCN(C(=O)c1ncoc1C1CC1)C2 do in these assays?
Pf Dd2 inh: 0.8%

What do the screens show for `O=C1NCCCc2[nH]c(-c3cnn(-c4cccc(F)c4)c3)nc21`?
Pf Dd2 inh: -25.7%

Results for Cc1cccc(-n2ncc(C(=O)N3CCOCC3)c2C2CCN(C(=O)OC(C)(C)C)CC2)c1 ?
Pf Dd2 inh: 21.0%

Results for COc1cccc(N2C(=O)NC(=NC3CCCCC3)C23CCN(Cc2cccn2C)CC3)c1 ?
Pf Dd2 inh: -20.3%

What do the screens show for `CC(C)NC(=O)N(C1CCOCC1)C1CN(S(=O)(=O)Cc2ccccc2F)C1`?
Pf Dd2 inh: -29.3%

What do the screens show for `Cc1ncncc1C(=O)N1CC[C@@](O)(C2CCOCC2)[C@H](C)C1`?
Pf Dd2 inh: -3.0%

Results for Cc1ccc(-n2nc(C)c3c(C)c(CCC(=O)NCc4cccc(Cl)c4)c(C)nc32)cc1C ?
Pf Dd2 inh: -6.4%

How did Cc1cccc(NC(=O)N2CC3CN(C)CC(C2)O3)c1 do in these assays?
Pf Dd2 inh: -9.8%

Results for O=C(c1cc(F)ccc1F)N1CCC(Cc2nc(-c3ccccc3)no2)CC1 ?
Pf Dd2 inh: inactive

How did COc1ccc2[nH]cc(CCN=C(NC(=O)c3cccc(Cl)c3)Nc3nc(C)cc(C)n3)c2c1 do in these assays?
Pf Dd2 inh: 8.91µM*

What do the screens show for `Cc1c(Cl)cccc1NC(=O)NCC1CCOCC1`?
Pf Dd2 inh: 9.1%

Results for Cc1ccc(-c2cc3c(=O)n(CCNC(=O)c4ccc(F)c(F)c4)ccn3n2)c(C)c1 ?
Pf Dd2 inh: inactive

What do the screens show for `O=C(CCNC(=O)c1cnccn1)NC1CCCc2c1[nH]c1ccc(F)cc21` (centres undefined)?
Pf Dd2 inh: -9.1%

Results for COC1CCC12CCN(C(=O)c1cc(C)n(C)n1)CC2 (centres undefined) ?
Pf Dd2 inh: 13.0%

How did COC(=O)c1sccc1NC(=O)N1[C@H]2CC[C@@H]1c1cncnc1C2 do in these assays?
Pf Dd2 inh: -13.6%

How did CCn1nccc1C(=O)N1CC(Oc2ccc(-c3nc(-c4ccccc4)no3)cc2)C1 do in these assays?
Pf Dd2 inh: -17.7%[5.79 µM]

What do the screens show for `O=C(NC1CCN(c2cc(-c3ccc(Cl)cc3)[nH]n2)C1)c1cccnc1` (centres undefined)?
Pf Dd2 inh: inactive

Results for COc1ccc(-c2nc3cc(C)ccc3cc2CN2CCC[C@H]2C(N)=O)cc1OC ?
Pf Dd2 inh: -5.5%

What do the screens show for `COc1ccccc1-c1nc(C(=O)NCc2cccnc2)n2ccncc12`?
Pf Dd2 inh: 10µM*!

What do the screens show for `O=C(c1cccc(F)c1)N1CCCC(Cc2nc(C3CCOCC3)no2)C1` (centres undefined)?
Pf Dd2 inh: -17.1%

What do the screens show for `C[S+](=O)([O-])N1CC2(Cc3ccccc31)CN(C(=O)C1CCCC1)C2`?
Pf Dd2 inh: -5.6%[44.1 µM]

What do the screens show for `CNC(=O)[C@@H]1C[C@@H](n2cc(CNC(=O)Nc3cc(C)ccc3C)nn2)CN1`?
Pf Dd2 inh: -0.1%

Results for O=C1CC(c2ccccc2)N(C(=O)C2CC2)CCCN(C(=O)c2cc3ccccc3[nH]2)CCN1 (centres undefined) ?
Pf Dd2 inh: 11.2µM*

How did O=C(c1ccccn1)N1CCn2c(nnc2-c2cccnc2)C1 do in these assays?
Pf Dd2 inh: -4.6%[44.1 µM]

Results for CN(C)c1ccc2nnc(-c3cc(C(=O)N(C)c4ccccc4)ccn3)n2n1 ?
Pf Dd2 inh: -16.8%[44.1 µM]

What do the screens show for `NC(=O)C1CCCN(CCNc2cc(-c3ccccc3)nc3ccnn23)C1` (centres undefined)?
Pf Dd2 inh: -7.9%

How did COc1ccc(NC(=O)N2CCc3nc4cc[nH]n4c(=O)c3C2)cc1 do in these assays?
Pf Dd2 inh: 25.1%[5.79 µM]

How did CCCCNC(=O)Cc1csc2nc(C)c(-c3cc(C)n(-c4ccccc4CC)n3)c(=O)n12 do in these assays?
Pf Dd2 inh: -9.0%

Results for CCC(C(=O)N1CCN(c2cc(C(F)(F)F)ncn2)CC1)c1ccccc1 (centres undefined) ?
Pf Dd2 inh: -10.9%

What do the screens show for `CC1=C[C@@H](CN2CCC(O)CC2)[C@H](C(C)C)C[C@H]1Cc1nnc(C)o1`?
Pf Dd2 inh: -26.6%[44.1 µM]

What do the screens show for `Cn1cc(C(=O)N2CCCCCCNC(=O)[C@@H]3C[C@@H](c4nc(Cc5ccccc5)no4)C[C@@H]32)cn1`?
Pf Dd2 inh: -2.2%

What do the screens show for `COc1ccc(NC(=O)c2cn(CC(C)C)c(=O)c3cc(OC)c(OC)cc23)cc1Cl`?
Pf Dd2 inh: 11.2µM*

How did Cc1ccc(CN2C[C@@H]3C(=O)N(CCCN4CCCC4=O)C(=O)[C@@H]3C2)cc1 do in these assays?
Pf Dd2 inh: -11.4%
